# Screening data deposited in PubChem by several laboratories.
# Only some compounds are listed: those with a hit (about 4.6% of all), similar ones and a draw of the others.
# Peg3 prom inh-1: inhibitors of Peg3 promoter; HeLa PEG-Prom luciferase reporter, luminescence, overnight; inhibition, % at 20 µM; actives 1.7% (n = 360,000);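 active = inhibition of at least 50% at 20 µM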
# KKLEB tox: CF airway cell cytotoxicity counter-screen; activity change (cytotoxicity), % at 5 µM; KKLEB CF airway cells viability, ATPlite luminescence, overnight; hits give low values; cells stimulated with P. aeruginosa culture filtrate; actives 0.36% (n = 360,000);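 active = corrected activity change at or below -50% at 5 µM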
# HIF-2a inh: inhibitors of HIF-2a; 786-0 RCC cells HIF-2a reporter, luciferase luminescence, overnight; actives 0.72% (n = 360,000); inhibition, % at 18.8 µM; AID 624352;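 active = inhibition of the luminescence signal of 40% or more relative to plate controls, in a single-dose primary screen at 18.75 µM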
# CF NFkB block: inhibitors of cystic fibrosis induced NF-kB; KKLEB NF-kB-GFP reporter, PAF-induced, GFP fluorescence overnight; inhibition, % at 5 µM; actives 0.86% (n = 360,000);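 active = at least 50% inhibition at 5 µM, scaled per plate between neutral and stimulator controls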;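 note: PAF is a Pseudomonas aeruginosa culture filtrate used as stimulus; plate controls were PAF-stimulated DMSO wells for no effect and unstimulated DMSO wells for full effect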
# ABHD5-PLIN5 inh: ABHD5-PLIN5 protein interaction inhibition; Q00G26+Q8WTS1; Split G. princeps luciferase complementation, luminescence, 4 h; inhibition, % at 4 µM; actives 0.78% (n = 360,000);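 active = inhibition above the mean inhibition across every tested compound plus 3 SD, cut at about 22% in these data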;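 note: 0% = DMSO only wells and the 100% control is not disclosed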
# Mdm2 MdmX PPI: human Mdm2/MdmX binding inhibition; SaOS-2 split-luciferase Mdm2/MdmX complementation, luminescence; inhibition, % at 8 µM; actives 3% (n = 330,000); AID 485346;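 active = inhibition of at least 50% at 8 µM in the primary screen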
# Target sequence (O15151 whole entry, looked up): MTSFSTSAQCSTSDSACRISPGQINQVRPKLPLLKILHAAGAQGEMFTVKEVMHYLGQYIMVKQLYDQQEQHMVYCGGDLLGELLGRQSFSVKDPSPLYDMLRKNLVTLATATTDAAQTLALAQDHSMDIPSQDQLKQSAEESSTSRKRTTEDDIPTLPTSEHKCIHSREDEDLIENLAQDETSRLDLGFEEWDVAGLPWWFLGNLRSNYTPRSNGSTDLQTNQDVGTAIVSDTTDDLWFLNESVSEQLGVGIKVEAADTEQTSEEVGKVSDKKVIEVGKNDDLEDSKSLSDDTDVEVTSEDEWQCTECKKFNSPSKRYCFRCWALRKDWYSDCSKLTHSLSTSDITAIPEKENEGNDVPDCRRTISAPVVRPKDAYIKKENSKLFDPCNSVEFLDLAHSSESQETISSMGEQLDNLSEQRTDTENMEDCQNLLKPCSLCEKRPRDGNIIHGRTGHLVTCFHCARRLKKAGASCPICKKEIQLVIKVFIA
# Target sequence (Q00987 whole entry, looked up): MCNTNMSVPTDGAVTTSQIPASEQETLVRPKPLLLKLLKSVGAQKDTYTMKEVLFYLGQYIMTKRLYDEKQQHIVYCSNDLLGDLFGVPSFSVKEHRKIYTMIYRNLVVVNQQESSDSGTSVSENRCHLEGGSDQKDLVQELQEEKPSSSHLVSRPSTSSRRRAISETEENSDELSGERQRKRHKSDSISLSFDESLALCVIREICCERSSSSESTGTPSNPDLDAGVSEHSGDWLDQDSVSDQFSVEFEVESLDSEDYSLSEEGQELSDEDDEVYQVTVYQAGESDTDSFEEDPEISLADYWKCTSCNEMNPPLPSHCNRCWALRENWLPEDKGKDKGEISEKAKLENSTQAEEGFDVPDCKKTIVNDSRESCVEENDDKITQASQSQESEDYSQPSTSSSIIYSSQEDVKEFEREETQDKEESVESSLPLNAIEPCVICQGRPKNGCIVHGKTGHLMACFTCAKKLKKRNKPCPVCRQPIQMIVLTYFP
# Mdm2 MdmX conf-1: human Mdm2/MdmX binding inhibition, confirmed. shares compounds with Mdm2 MdmX PPI. luminescent assay. inhibition, % at 8 µM. actives 55% (n = 10,000). AID 489028; in the data active = inhibition above about 40%
# Full FLuc ctr: counter-screen for Mdm2/MdmX inhibitors: full-length luciferase. shares compounds with Mdm2 MdmX PPI. SaOS-2 full-length luciferase counterscreen, luminescence. inhibition, % at 8 µM. actives 77% (n = 6,200);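 active = mean inhibition at 8 µM reaching about 37%, which flags the compound as non-specific, limit read from the data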;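 note: p53-null SaOS-2 cells with luciferase driven by a doxycycline-inducible promoter; compound on cells about two nights before reading with doxycycline added after day one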
# Peg3 prom inh-2: Peg3 promoter inhibition confirmation. shares compounds with Peg3 prom inh-1. HeLa PEG-Prom luciferase reporter, luminescence, overnight. inhibition, % at 20 µM. actives 84% (n = 1,300);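 active = at 20 µM dose, 40% or more inhibition averaged across four replicates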
# ABHD5-PLIN5 conf: ABHD5-PLIN5 interaction inhibition, confirmed; shares compounds with ABHD5-PLIN5 inh; biochemical ABHD5-PLIN5 interaction, luminescence; actives 67% (n = 2,200); AID 651612; inhibition, % at 4 µM; in the data active = inhibition above about 23%;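 note: 0% = DMSO vehicle wells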
# HNF4 counter: HNF4 split-luciferase signal hit, counter-screen | shares compounds with ABHD5-PLIN5 inh | inhibition, % at 4 µM | AID 651674 | actives 77% (n = 2,200) | HNF4 dimerization, luminescence, biochemical;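 active = mean inhibition across replicate wells exceeding the computed hit threshold, cut at about 13% in these data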;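 note: light from luciferase halves that rejoin when HNF4 fusion proteins dimerize; 0% = DMSO only wells and the 100% control is not given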
# Mdm2 MdmX conf-2: confirmation of inhibitors of human Mdm2/MdmX interaction, set 2; shares compounds with HIF-2a inh; SaOS-2 split-luciferase Mdm2/MdmX complementation, luminescence; inhibition, % at 8 µM; actives 99% (n = 740); AID 504601;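 active = mean inhibition of the luminescence signal across two replicates at or above 26 percent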
# HIF-2a inh conf: HIF-2a inhibition, single concentration confirmation; 786-0 RCC cells, HIF-2a luciferase reporter luminescence, overnight; actives 56% (n = 1,800); shares compounds with HIF-2a inh; inhibition, % at 18.8 µM;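 active = mean inhibition across four replicates of at least 40 percent at the single tested concentration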
# HIF-1a cs: HIF-1a inhibition counter-screen for HIF-2a hits; shares compounds with HIF-2a inh; MiaPaCa-2 HIF-1a luciferase reporter, desferoxamine, overnight; inhibition, % at 18.8 µM; actives 72% (n = 1,800);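 active = mean inhibition of the reporter signal across four replicates at the single tested dose of 50% or more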
# Numbers without * were called inactive; / = no result given.
SMILES,Peg3 prom inh-1,KKLEB tox,HIF-2a inh,CF NFkB block,ABHD5-PLIN5 inh,Mdm2 MdmX PPI,Mdm2 MdmX conf-1,Full FLuc ctr,HIF-2a inh conf,HIF-1a cs,others
CCCCCCCCCCCCCCCC[N+](C)(C)C,95*,30,56*,75*,10,90*,76*,9,42*,79*,
NC(=S)/N=C/c1c(O)[nH]c(=O)[nH]c1=O,5,-5,8,1,5,4,/,/,/,/,
CCCCN=C[C@]12CCC(O)CC1(O)CCC1[C@@H]2CC[C@]2(C)[C@H](C3C=CC(=O)O3)CCC12O (some centres not stated),107*,-72*,55*,99*,-9,59*,70*,50*,21,104*,Mdm2 MdmX conf-2=82*
COC(=O)[C@@H]1[C@@H](C(=O)OC)C2(c3ccccc3-c3ccccc32)N(c2ccc(Cl)cc2)N1C#N,107*,-75*,94*,92*,78*,101*,18,/,92*,106*,ABHD5-PLIN5 conf=97*;HNF4 counter=96*
N#CC1c2ccccc2-n2nncc2CN1C(=O)CCc1ccccc1 (configuration not stated),8,12,3,-9,0,/,/,/,/,/,
O=c1c2ccccc2nc(/C=C/c2ccc([N+](=O)[O-])o2)n1-c1ccc(O)cc1,103*,1,67*,12,4,75*,85*,23,2,105*,
CCN1C(=O)NC(=O)/C(=C\c2cn(CC(=O)O)c3ccccc23)C1=O,/,/,/,/,/,21,/,/,/,/,
COCCNC(=O)c1c(N)n(Cc2ccco2)c2nc3ccccc3nc12,21,8,1,-5,18,33,/,/,/,/,
CCOc1ccccc1N=C1SCCCN1C,1,-17,19,12,-4,11,/,/,/,/,
c1ccc(-c2cc(-c3ccccc3)[n+](-c3ccccc3)c(-c3ccccc3)c2)cc1,111*,-32,8,29,10,89*,92*,56*,/,/,Peg3 prom inh-2=87*;Mdm2 MdmX conf-2=102*
O=C1/C(=C/c2ccccc2)C[C@@]2(O)[C@H]3Cc4ccc(O)c5c4[C@@]2(CCN3CC2CC2)C1O5 (some centres not stated),100*,0,95*,76*,65*,100*,100*,51*,/,/,Mdm2 MdmX conf-2=103*
CCC(c1nnnn1-c1ccc2c(c1)OCCO2)N1CCC(n2c(=O)[nH]c3ccccc32)CC1 (configuration not stated),79*,-76*,-1,79*,17,/,/,/,/,/,Peg3 prom inh-2=80*
CCCCCn1c(=O)c(C(=O)NCc2ccncc2)c(O)c2ccccc21,29,-8,46*,3,5,51*,13,/,5,-22,
COc1ccc(-n2nnnc2C(C2CC2)N2CCC3(CC2)C(=O)NCN3c2ccccc2)cc1 (configuration not stated),25,-8,33,19,-1,/,/,/,/,/,
CN1C(=O)NC(=O)C(C)(C2=CCCCC2)C1=O (configuration not stated),-376,17,-270,-7,0,2,/,/,/,/,
